# Laboratory results taken from the supplement of paper PMC3334620.
# Over roughly 33,000 sequences, “E-score (-0.5 to 0.5)” has its median near -0.041; the highest 2% begin near 0.37. For the sample, the highest values were picked, then their nearest neighbours and some sequences at random.
# Target: T1, Ecm22 (UniProt Q05958)
# T1 sequence: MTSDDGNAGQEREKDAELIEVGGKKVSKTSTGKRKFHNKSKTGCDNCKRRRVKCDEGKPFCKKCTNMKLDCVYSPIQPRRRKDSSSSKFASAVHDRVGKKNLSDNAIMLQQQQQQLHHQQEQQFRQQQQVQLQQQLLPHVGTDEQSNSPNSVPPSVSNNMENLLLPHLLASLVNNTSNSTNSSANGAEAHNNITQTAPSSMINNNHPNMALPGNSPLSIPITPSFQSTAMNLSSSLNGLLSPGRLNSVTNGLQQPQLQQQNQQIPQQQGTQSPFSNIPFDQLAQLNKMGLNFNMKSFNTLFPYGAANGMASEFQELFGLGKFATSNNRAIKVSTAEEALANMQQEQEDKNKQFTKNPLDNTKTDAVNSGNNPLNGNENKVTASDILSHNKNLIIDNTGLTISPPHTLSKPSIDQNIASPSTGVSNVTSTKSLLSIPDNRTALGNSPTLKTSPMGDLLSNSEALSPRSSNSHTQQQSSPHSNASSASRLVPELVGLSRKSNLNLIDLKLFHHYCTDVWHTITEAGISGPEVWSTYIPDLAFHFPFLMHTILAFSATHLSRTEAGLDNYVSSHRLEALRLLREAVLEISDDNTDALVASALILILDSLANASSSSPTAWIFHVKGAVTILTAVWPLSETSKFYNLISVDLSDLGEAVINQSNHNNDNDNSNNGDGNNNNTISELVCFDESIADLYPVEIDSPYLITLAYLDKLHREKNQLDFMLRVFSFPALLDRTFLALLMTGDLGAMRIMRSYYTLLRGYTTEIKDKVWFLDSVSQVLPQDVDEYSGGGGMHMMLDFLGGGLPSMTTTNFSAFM
# Test: PBM E-score (8-mer binding enrichment) (E-score (-0.5 to 0.5)); higher = stronger / more preferred TF binding
# Details: protein concentration: 200 nM; construct: GST-full length
# Method in brief: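 Masliner-normalised scans of fluorescent anti-GST signal were the basis for scoring. That signal came from GST-tagged yeast transcription factors applied at about 100-200 nM to double-stranded universal all-10-mer Agilent arrays on fresh or once-stripped slides. Each ungapped eight-base word, pooled with its reverse complement, received an E-score from the Universal PBM Analysis Suite.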
row,Sequence,PBM E-score
1,GCCGTTCC,0.444
2,AACGAGTG,0.421
3,GTAGGTCA,-0.0922
4,CAAGTGCA,-0.24
5,CCACGAAG,0.0223
6,ACTGGCAT,-0.182
7,ACGAAGCG,0.317
8,GTCGTAAC,0.397
9,AACGAGAG,0.433
10,ACGTACGC,0.239
11,GTTTCGTA,0.44
12,AGCCAATG,-0.141
13,GCGAGAGC,0.182
14,AGTGTCCG,0.0467
15,CGTACGAC,0.444
16,AAGAGTAG,-0.211
17,CCATCGAA,-0.136
18,AATAAGGC,-0.225
19,AATACGAG,0.457
20,GCTTACGA,0.386
21,CAAAAGTA,-0.0653
22,CCCGTTCG,0.196

row,Sequence,PBM E-score
1,ATCTCCTC,-0.0702
2,CTGACGCA,-0.319
3,CCGCTATC,0.0478
4,ATACGAGA,0.484
5,ACCGTCTG,-0.112
6,CGAAGGCG,0.124
7,AGCCTGTC,0.0499
8,ATGGTACA,-0.122
9,ACGGAACT,0.157
10,ATACGTAA,0.278
11,AGCGTTTG,0.031
12,GTGACAGA,-0.0918
13,AACTCGTC,0.102
14,ATCTCGTA,0.466
15,AGGTCCCC,-0.33
16,ACAATCCT,-0.0917
17,GGGGCAGA,-0.0715
18,CACGGCGA,0.0797
19,GACGATGC,-0.0114
20,AAGAGGGC,-0.297
21,GTTGAAAC,0.0017
22,ATAGGAGC,-0.162

row,Sequence,PBM E-score
1,ACGAGGCG,0.431
2,CAGTTTAG,-0.0933
3,CAAGCAAC,0.00354
4,ACTCGTCA,0.0424
5,CGGCACGA,0.176
6,ACGAGTTC,0.319
7,ACCTGGCT,-0.059
8,CACGACGA,0.108
9,CGTACTAG,0.342
10,ACGACGCT,0.38
11,CACGACGC,0.119
12,GCAGTGCC,-0.179
13,CCGGTACC,-0.103
14,GGCGTAAA,0.159
15,ACGATCGC,0.327
16,AAGCCGAA,-0.0177
17,CTCAGTTA,-0.187
18,CCTAAACA,-0.149
19,ACATCTTG,-0.0408
20,ACGAGACT,0.348
21,CGGTACGA,0.492
22,GACGAGGA,0.175

row,Sequence,PBM E-score
1,TAAACGTA,0.38
2,CCGTTAAA,0.278
3,AAACGCTG,0.0348
4,GCTGGGGA,-0.211
5,CCGAGTAC,0.24
6,CCCGTTCC,0.447
7,CATCGTTA,0.259
8,AATGGCTG,-0.124
9,CTTACGAA,0.391
10,AAACCGTA,0.27
11,AAGAGTAT,-0.113
12,CCATACGA,0.462
13,ACCCTACC,-0.0742
14,CTTACCTA,-0.117
15,CATTACCG,-0.025
16,GGCGGCGA,-0.157
17,CGTTCGTC,0.314
18,TACATGGA,-0.119
19,AAAACGAA,0.277
20,CTAAGCGC,0.0189
21,AAATAGCT,-0.0997
22,GAAAGATC,0.0489

row,Sequence,PBM E-score
1,AGTTGTCA,-0.0616
2,AAGTGCAA,-0.0854
3,GTTAACGA,0.408
4,AAGAGTTC,0.00406
5,GAAGAGAC,0.0183
6,ACTGGAAA,-0.0956
7,ATGCAAGG,-0.193
8,AGGCTTGC,-0.219
9,ACAATAAT,-0.0625
10,GCAGGGCA,-0.18
11,CTCAAGTA,-0.142
12,ACGCAAGG,-0.01
13,AACGAGTC,0.419
14,ACATTCGG,0.0251
15,CGTTCCGA,0.444
16,ACCGGACA,-0.108
17,CGGTTTTA,0.072
18,ACCCTCGT,0.449
19,AACGAATA,0.371
20,ATGAACGA,0.453
21,AATGTCCG,0.127
22,CAAGGGAG,0.062
